Reference: PubChem BioAssay (NCI)
Compounds without any hit were thinned out: in the full panel of roughly 79,000, 15% have a hit. Unmarked numbers belong to inactive results. Calls of active or inactive are those of the source. Cut-off read from the data, not from the text of the source: active = growth inhibition above about 70%; inactive = the rest.

Key:
[1] = NCI Yeast Anticancer Drug Screen. Data for the rad50 strain (AID 155);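 note: 0% = growth of vehicle-only cultures of the same strain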; conditions: S. cerevisiae rad50 strain growth inhibition, stronger effect = higher value
Method in brief: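 A DNA repair-deficient yeast mutant serves as the test organism; compound-induced growth inhibition is calculated against vehicle-treated cells.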

[2] = NCI Yeast Anticancer Drug Screen. Data for the mec2-1 strain (AID 157); conditions: S. cerevisiae mec2-1 strain, stronger effect = higher value
Method in brief: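 Compounds were applied to mec2-1 yeast cells. Their growth was then compared with that of vehicle-treated cultures to give growth inhibition.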

[3] = NCI Yeast Anticancer Drug Screen. Data for the sgs1 mgt1 strain (AID 161);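 note: 0% = growth of cultures given vehicle only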; conditions: S. cerevisiae sgs1 mgt1 strain, stronger effect = higher value
Method in brief: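 Growth of a repair-deficient yeast mutant was monitored after compound treatment and expressed as inhibition relative to vehicle-treated cultures.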

[4] = NCI Yeast Anticancer Drug Screen. Data for the cln2 rad14 strain (AID 165);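 note: 0% = growth equal to vehicle treated cultures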; conditions: S. cerevisiae cln2 rad14 strain, stronger effect = higher value
Method in brief: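 Strain: cln2 rad14 yeast, altered in cell cycle control and DNA damage repair. Read-out: growth inhibition vs vehicle.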

[5] = NCI Yeast Anticancer Drug Screen. Data for the bub3 strain (AID 167); conditions: S. cerevisiae bub3 mutant strain, stronger effect = higher value
Method in brief: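 Inhibition values come from growth of compound-treated mutant yeast normalised to vehicle-treated controls.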

[6] = NCI Yeast Anticancer Drug Screen. Data for the mlh1 rad18 strain (AID 175); conditions: S. cerevisiae mlh1 rad18 strain growth inhibition, stronger effect = higher value
Method in brief: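 A repair-deficient yeast strain is exposed to test compound, and growth is scored relative to vehicle-treated controls.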

[7] = at 5.0 µM (retest, dose inferred, filed as 0.5)
[8] = at 50.0 µM (retest, dose inferred, filed as 5.0)

| Compound | growth inhibition [1, 7] | growth inhibition [1, 8] | growth inhibition ([1]; at 50.0 µM) | growth inhibition [2, 7] | growth inhibition [2, 8] | growth inhibition ([2]; at 50.0 µM) | growth inhibition [3, 7] | growth inhibition [3, 8] | growth inhibition ([3]; at 50.0 µM) | growth inhibition [4, 7] | growth inhibition [4, 8] | growth inhibition ([4]; at 50.0 µM) | growth inhibition [5, 7] | growth inhibition [5, 8] | growth inhibition ([5]; at 50.0 µM) | growth inhibition [6, 7] | growth inhibition [6, 8] | growth inhibition ([6]; at 50.0 µM) |
| --- | --- | --- | --- | --- | --- | --- | --- | --- | --- | --- | --- | --- | --- | --- | --- | --- | --- | --- |
| C[SH+]c1ccccc1N=Cc1ccccn1.C[SH+]c1ccccc1N=Cc1ccccn1.[Ni+2].[O-][Cl+3]([O-])([O-])[O-] | -3% | 11% | 99% (active) | -5% | 5% | 97.2% (active) | -1% | 12% | 99.5% (active) | 3% | 7% | 58.2% | -4% | 2% | 98.8% (active) | 1% | 16% | 98% (active) |
| c1cs[c]([Hg][c]2cccs2)c1 | 99% (active) | 98% (active) | 99.7% (active) | 99% (active) | 76% (active) | 99.5% (active) | 100% (active) | 97% (active) | 99.6% (active) | 97% (active) | 97% (active) | 98% (active) | 100% (active) | 98% (active) | 99.5% (active) | 99% (active) | 95% (active) | 99.5% (active) |
| O=C(O)C1CC2c3ccccc3C1([N+](=O)[O-])c1ccccc12 (configuration not stated) | 0% | 8% | 14.2% | -1% | 4% | 1.45% | 0% | 7% | 31.1% | -3% | 15% | 41% | 2% | 6% | 3.5% | 0% | 8% | 21.1% |
| O=S(=O)(CCBr)CCBr | 51% | 68% | 88.3% (active) | 43% | 56% | 84.2% (active) | 66% | 89% (active) | 88.4% (active) | 92% (active) | 93% (active) | 41.9% | 80% (active) | 94% (active) | 83.2% (active) | 33% | 57% | 85.2% (active) |
| COc1cc(/C=C/c2ccc(OC)c(O)c2)cc(OC)c1 | 0% | 96% (active) | 98.3% (active) | -4% | 98% (active) | 99.2% (active) | 5% | 98% (active) | 98.9% (active) | -14% | 97% (active) | 98.2% (active) | -4% | 98% (active) | 98.2% (active) | -3% | 97% (active) | 98.9% (active) |
| ClCCN(CCCl)CCN1c2ccc3ccccc3c2Sc2ccc3ccccc3c21 | -3% | 2% | 32.7% | 0% | 37% | 16.5% | -13% | 61% | 85% (active) | 2% | 1% | -19.2% | 1% | 79% (active) | 20.8% | -1% | 53% | 67.9% |
| COc1cc(/C=C/[N+](=O)[O-])c(OC)cc1Br | 44% | 58% | 59.9% | 27% | 45% | 83.3% (active) | 15% | 87% (active) | 87% (active) | 37% | 25% | 73% (active) | 24% | 75% (active) | 88.2% (active) | 38% | 40% | 89.2% (active) |
| N#C[S-].[Ce+3].c1cnc2c(c1)ccc1cccnc12.c1cnc2c(c1)ccc1cccnc12.c1cnc2c(c1)ccc1cccnc12 | 96% (active) | 99% (active) | 92% (active) | 99% (active) | 100% (active) | 94.8% (active) | 100% (active) | 100% (active) | 91% (active) | 94% (active) | 98% (active) | 93.5% (active) | 99% (active) | 99% (active) | 93% (active) | 97% (active) | 99% (active) | 92.8% (active) |
| Nc1cc2[nH]cnc2c([Se])n1 | -155% | -6% | 56% | -39% | -11% | 62.9% | -54% | 19% | 48% | -60% | -33% | 7.45% | -75% | 21% | 57.5% | -141% | -29% | 83.8% (active) |
